# This is a sample that favours compounds with a hit; in the whole collection about 9% have one here.
# G9a block: inhibitors of human histone lysine methyltransferase G9a. AID 504332. G9a H3K9 monomethylation, AlphaScreen, 2 h. Potency, µM (top dose mostly 102 µM), for inactives: top-dose activity, negative = inhibition, most hits filed as inhibitors. Q96KQ7. 8.8% of 350,000 active; also: % is scaled to controls: 0 for no effect and ±100 for the full control effect; nearly all actives have a fitted effect of over 75% in size
# Target sequence (Q96KQ7 913-1193 limits assumed): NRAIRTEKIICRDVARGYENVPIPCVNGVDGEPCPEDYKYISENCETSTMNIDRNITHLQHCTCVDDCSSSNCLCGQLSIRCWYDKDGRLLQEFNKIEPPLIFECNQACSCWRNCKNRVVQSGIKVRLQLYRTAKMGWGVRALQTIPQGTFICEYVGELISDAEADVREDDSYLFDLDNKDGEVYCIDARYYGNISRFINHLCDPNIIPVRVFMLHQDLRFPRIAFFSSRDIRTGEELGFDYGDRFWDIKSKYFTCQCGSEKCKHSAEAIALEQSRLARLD
#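 Using a bead-based AlphaScreen, monomethylated H3K9 product from 2 h room-temperature reactions (G9a 20 nM, peptide 500 nM, SAM 20 uM) was detected with 0.5 ug/mL rabbit anti-H3K9me1 antibody.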
# HP1b binding inh: blocks HP1-beta chromodomain binding to methylated histone tails. P83916. AlphaScreen HP1-beta / biotin-H3K9me3 peptide binding. Potency, µM (highest dose often 114 µM), for the others: top-dose activity change, negative = inhibition, hits mostly inhibitors. 0.56% of 390,000 active. AID 540317; also: nearly all actives have a fitted effect of over 70% in size
# Target sequence (P83916 whole entry, looked up): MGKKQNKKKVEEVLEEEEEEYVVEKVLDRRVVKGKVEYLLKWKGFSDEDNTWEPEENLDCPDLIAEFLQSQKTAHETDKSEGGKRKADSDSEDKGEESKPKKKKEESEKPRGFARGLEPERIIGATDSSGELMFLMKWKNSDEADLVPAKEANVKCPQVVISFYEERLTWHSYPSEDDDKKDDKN
#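 AlphaScreen: HP1-beta (50 nM) preformed 30 min with biotin-H3(1-18)K9me3 peptide (50 nM) in PBS pH 7.4, 0.01% Tween-20. Compound added for 30 min at RT, then streptavidin donor/nickel chelate acceptor beads (10 ug/mL) for 30 min.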
# JMJD2A Tudor: JMJD2A Tudor domain (human) inhibition | O75164 | AlphaScreen JMJD2A-Tudor / H3K4me3 peptide binding | Potency, µM (doses to about 114 µM), for the others: top-dose activity change, negative = inhibition, most hits filed as inhibitors | 4.4% of 390,000 active | AID 504339; also: % is scaled to controls: 0 for no effect and ±100 for the full control effect; nearly all actives have a fitted effect of over 50% in size
# PLK1 PBD inh: inhibitors of human PLK1 polo-box domain binding. P53350. Plk1 PBD binding of FITC phosphopeptide, fluorescence polarization. Potency, µM, for the others: max response, negative = inhibition, usual class: inhibitors. 2.8% of 360,000 active; also: series mostly up to about 57 µM; % is scaled to controls: 0 for no effect and ±100 for the full control effect; nearly all actives have a fitted effect of over 65% in size
# BAZ2B inh: BAZ2B (human) inhibition; AlphaScreen BAZ2B-H3K14Ac peptide displacement; Potency, µM (top dose mostly 114 µM), inactives show at the highest dose activity change, negative = inhibition, usual class: inhibitors; AID 504333; 4.4% of 360,000 active; Q9UIF8; also: % is scaled to controls: 0 for no effect and ±100 for the full control effect; nearly all actives have a fitted effect of over 60% in size
#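 Inhibition is scored as reduced AlphaScreen emission. The BAZ2B/b-H3(5-23)K14Ac complex (50 nM each) in PBS pH 7.4, 0.01% Tween-20 meets compound (up to 110 uM) for 30 min at RT before bead addition.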
# 12-LOX inh: ALOX12 (human) lipoxygenase inhibition. P18054. purified 12hLO, xylenol orange hydroperoxide absorbance. Potency, µM (highest dose often 108 µM), without a hit: at the top dose activity change, negative = inhibition, actives largely listed as inhibitors. 1.1% of 580,000 active; also: % is scaled to controls: 0 for no effect and ±100 for the full control effect
#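 Purified human 12hLO (150 nM final) in 25 mM Hepes, 0.01% Triton X-100, pH 7.0 was preincubated 15 min at room temperature with compound. Then 40 uM arachidonic acid was added, 30 min. Hydroperoxide was read by Fe-XO absorbance ratio 573/405 nm.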
# * marks the source's active call; other numbers are inactive results; i = inactive; ? = inconclusive; nt = no result shown; ! = a repeat was not active; [ ] = another dose, or the depositor's remark. Calls follow the shape of the dose curve; as a rule, active = well fitted curve in the direction sought with a large enough effect; inconclusive = small, poorly fitted or top-dose-only effect, or another doubt; inactive = no such curve, though single readings can be large; an effect the other way counts as inactive or inconclusive. Potency is read from the fitted curve at half-maximal effect.
SMILES,G9a block,HP1b binding inh,JMJD2A Tudor,PLK1 PBD inh,BAZ2B inh,12-LOX inh
CC(=O)NC(Cc1ccc(N(CCCl)CCCl)cc1)C(=O)NC(CC(C)C)C(=O)O (stereo unspecified),50µM*,15%,-27%,-3%,?,-18%
C=C1[C@H]2CC[C@H]3[C@]4(C)C[C@H](O[C@H]5O[C@H](CO)[C@@H](OS(=O)(=O)O)[C@H](OS(=O)(=O)O)[C@H]5OC(=O)CC(C)C)C[C@@H](C(=O)O)[C@H]4CC[C@]3(C2)[C@H]1O,-25%[59 µM],52%,-1%,4%,-38%,-16%
CC(C)CC1C(C#N)=C(N)Oc2c1c(=O)oc1ccccc21 (stereo unspecified),-70%,3%,45µM*,12µM*,-1%,15%[57.4 µM]
COc1ccccc1CCNCc1cc2c(cc1[N+](=O)[O-])OCO2,25µM*,-55%,3.5µM*,-15%,50µM*,?
Cc1[nH]nc2ccc(-c3cncc(OC[C@@H](N)Cc4c[nH]c5ccccc45)c3)cc12,nt,-36%,35µM*,-14%,nt,?
CCNCC(O)c1cccc(O)c1 (stereo unspecified),nt,24%,-2%,-6%,8%,-13%
Cc1cc(-c2n[nH]c(=S)n2CC(C)C)cs1,3.2µM*,?,5.6µM*,-25%,-5%,?
Cc1cc(C)cc(N2C(=O)NC(=O)/C(=C\c3cccn3-c3ccc(Cl)cc3)C2=O)c1,-24%[59 µM],16%,-9%,1.2µM*,-4%,297%
O=C(Cc1ccc(Br)cc1)N1CCN(Cc2ccccc2)CC1,2%[12.7 µM],19%,-5%,-10%,4%,-29%
Fc1ccccc1CNCCc1ccc2c(c1)OCO2,40µM*,-33%,71µM*,0%,-34%,?
CCOC(=O)CCCCCNC(=O)c1c(O)[nH]c(=O)[nH]c1=O,nt,4%,79µM*,-13%,nt,-20%
Cc1ccccc1NC(=S)NC(NC(=O)CF)C(Cl)(Cl)Cl (stereo unspecified),-1%[59 µM],32%,3%,-11%,-21%,-28%
CCCCn1c(-c2nonc2NC(=O)c2ccccc2Cl)nc2ccccc21,nt,70%,6%,-1%,nt,10%
Fc1ccccc1CN1CCN(c2ccc(Cl)cc2)CC1,19%[2.33 µM],28%,-7%,-1%,-1%,3%
C#CCN1CCN(Cc2ccc3c(c2)OCCO3)CC1,nt,nt,nt,nt,nt,0%
CCN(CC)c1ccc(/C=C2/C(=O)NC(=O)N(Cc3ccco3)C2=O)cc1,?,-14%,?,?,40µM*,?
CCC(C)n1c(O)c(C(c2ccccn2)c2c(O)n(C(C)CC)c(=S)[nH]c2=O)c(=O)[nH]c1=S (stereo unspecified),11µM*,29%,?,?,35µM*,?
CS(=O)(=O)c1ccc(C2=C(CNC(=O)c3ccncc3)[C@H]3CC[C@@H](C2)N3Cc2ccccc2)cc1,nt,nt,nt,-8%,nt,5%
CSc1cccc(NC(=O)NC[C@H]2C[C@@H]3CCN2C[C@@H]3CN(C)CCc2ccccn2)c1,nt,nt,nt,nt,nt,37%
CC(C)OC12Oc3ccccc3C=C1N1CCC2CC1 (stereo unspecified),?,29%,-10%,-5%,-3%,i
C(=NN1CCCCCC1)c1c[nH]c2ccccc12,nt,-9%,?,-11%,nt,?
CCC(=O)OC1(c2ccccc2)CCN(C)CC1C (stereo unspecified),5%,1%,?,24µM*,3%,1%
CCOc1cc2c(cc1OCC)-n1cccc1C(c1cccc(OCC)c1O)NC2 (stereo unspecified),45µM*,?,45µM*,-5%,?,?
CCOC(=O)[C@]12Cc3cc(C)ccc3[C@H]1N(C1CCCCC1)C(=O)c1cc(OC)ccc12,nt,nt,nt,2.4µM*,nt,-71%
c1ccc(-c2ccc(C(c3ccccc3)n3ccnc3)cc2)cc1 (stereo unspecified),?,-28%,25µM*,?,25µM*,7%
SMILES,G9a block,HP1b binding inh,JMJD2A Tudor,PLK1 PBD inh,BAZ2B inh,12-LOX inh
NCCCP(=O)(O)O,-7%[59 µM],nt,nt,nt,nt,nt
OCC[N+]12CCC(CC1)C(C(O)(c1ccccc1)c1ccccc1)C2 (stereo unspecified),4%[12.7 µM],14%,-9%,-4%,1%,3%
O=C1NC(=O)[C@]2(Cc3ccccc3N3CCN(c4ccccc4)CC32)C(=O)N1Cc1ccccc1 (stereo partly specified),5µM*,-3%,?,-18%,-33%,16µM*
CCCCC/C=C\C/C=C\C/C=C\C/C=C\CCCC(=O)O,16µM*!,nt,nt,nt,-7%,3%[12.5 µM]
COc1ccc(-n2c(O)c(/C(C)=N/Nc3ccccc3)c(=O)[nH]c2=O)cc1,40µM*,42%,-15%,-3%,-6%,?
Cc1cccc(-n2c(O)c(C=Nc3ccc(Br)cn3)c(=O)[nH]c2=O)c1,nt,11%,10µM*,6µM*,1%,?
O=C1CC(=O)N(c2cccc(C(F)(F)F)c2)C(=O)N1,21%,15%,-12%,?,3%,-1%
CCN(CC)c1ccc(N=Cc2c(O)n(-c3ccccc3)c(=O)[nH]c2=O)cc1,?,20%,-5%,-3%,?,?
CCCCC/C(=N\O)c1c[nH]c2ccccc12,?,17%,-19%,-4%,-2%[57.1 µM],-17%
Nc1ccc(Br)cc1,nt,4%,-9%,-11%,nt,8%
O=C(O)c1nonc1-c1nonc1C(=O)O,-18%[12.7 µM],21%,-9%,-10%,8%,7%
COc1cccc(CN2CCN(Cc3cccc(F)c3)CC2)c1,nt,?,7.9µM*,-8%,35µM*,7%
COc1ccc(N2C(=O)NC(=O)/C(=C\c3cn(C)c4ccccc34)C2=O)cc1,25%[0.501 µM],30%,-14%,-1%,-9%,nt
COc1ccc(-n2c(/C=C/c3ccc4c(c3)OCO4)nc3ccccc3c2=O)cc1,-10%[59 µM],18%,-14%,-8%,-35%,?
O=C(O)C1CC2(Cl)C(Cl)=C(Cl)C1(Cl)C2(Cl)Cl (stereo unspecified),nt,13%[57 µM],-17%,-19%,nt,-18%
CN(C)c1ccc(CN2CC=C(c3ccc(F)cc3)CC2)cc1,?,-38%,50µM*,0%,50µM*,?

# Screens as filed in PubChem BioAssay.
